# The supplement of paper PMC6992640
# System: UCD52 (cells of a triple-negative basal-like breast cancer xenograft)
# Assay: cell viability of combination (% of vehicle); higher = less cytotoxic
# Settings: 1 µM; 72 h; partner dose: 10 nM
# Experimental: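 PDX cells were treated for 72 h with each drug at 1 µM plus afatinib (10 nM; 1 µM for WHIM30). Luciferase viability is expressed as percent of vehicle.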
row,SMILES,cell viability of combination
1,CC(C)COc1ccc(CNC(=O)N(Cc2ccc(F)cc2)C2CCN(C)CC2)cc1 [Pimavanserin] + CN(C)C/C=C/C(=O)Nc1cc2c(Nc3ccc(F)c(Cl)c3)ncnc2cc1O[C@H]1CCOC1 [Afatinib],65.2
2,COc1cccc2c1C(=O)c1c(O)c3c(c(O)c1C2=O)C[C@@](O)(C(C)=O)C[C@@H]3O[C@H]1C[C@H](N)[C@H](O)[C@H](C)O1.Cl [Daunorubicin HCl] + CN(C)C/C=C/C(=O)Nc1cc2c(Nc3ccc(F)c(Cl)c3)ncnc2cc1O[C@H]1CCOC1 [Afatinib],20.8
3,CC[C@H](C)[C@H]1O[C@]2(CC[C@@H]1C)C[C@@H]1C[C@@H](C/C=C(\C)[C@@H](O[C@H]3C[C@H](OC)[C@@H](O[C@H]4C[C@H](OC)[C@@H](O)[C@H](C)O4)[C@H](C)O3)[C@@H](C)/C=C/C=C3\CO[C@@H]4[C@H](O)C(C)=C[C@@H](C(=O)O1)[C@]34O)O2 [Ivermectin] + CN(C)C/C=C/C(=O)Nc1cc2c(Nc3ccc(F)c(Cl)c3)ncnc2cc1O[C@H]1CCOC1 [Afatinib],45.8
4,Cn1cnc2c(F)c(Nc3ccc(Br)cc3F)c(C(=O)NOCCO)cc21 + CN(C)C/C=C/C(=O)Nc1cc2c(Nc3ccc(F)c(Cl)c3)ncnc2cc1O[C@H]1CCOC1 [Afatinib],54
5,CNC(=O)c1cc(Oc2ccc(NC(=O)Nc3ccc(Cl)c(C(F)(F)F)c3)c(F)c2)ccn1 [Regorafenib] + CN(C)C/C=C/C(=O)Nc1cc2c(Nc3ccc(F)c(Cl)c3)ncnc2cc1O[C@H]1CCOC1 [Afatinib],55.9
6,Clc1ccc(C(Cn2ccnc2)OCc2ccsc2Cl)c(Cl)c1 (stereo not given) [Tioconazole] + CN(C)C/C=C/C(=O)Nc1cc2c(Nc3ccc(F)c(Cl)c3)ncnc2cc1O[C@H]1CCOC1 [Afatinib],81.8
7,CCN(CC)CCNC(=O)c1c(C)[nH]c(C=C2C(=O)Nc3ccc(F)cc32)c1C [Sunitinib] + CN(C)C/C=C/C(=O)Nc1cc2c(Nc3ccc(F)c(Cl)c3)ncnc2cc1O[C@H]1CCOC1 [Afatinib],50.4
8,Nc1ncn(C2OC(CO)C(O)C2O)c(=O)n1 (stereo not given) [5-Azacytidine] + CN(C)C/C=C/C(=O)Nc1cc2c(Nc3ccc(F)c(Cl)c3)ncnc2cc1O[C@H]1CCOC1 [Afatinib],58.5
9,Cc1ccc(NC(=O)c2ccc(CN3CCN(C)CC3)cc2)cc1Nc1nc(-c2cccnc2)cs1 [Masitinib (AB1010)] + CN(C)C/C=C/C(=O)Nc1cc2c(Nc3ccc(F)c(Cl)c3)ncnc2cc1O[C@H]1CCOC1 [Afatinib],64.5
10,CN(C)CCOc1ccc(C(=C(CCCl)c2ccccc2)c2ccccc2)cc1.O=C(O)CC(O)(CC(=O)O)C(=O)O [Toremifene Citrate] + CN(C)C/C=C/C(=O)Nc1cc2c(Nc3ccc(F)c(Cl)c3)ncnc2cc1O[C@H]1CCOC1 [Afatinib],77.4
11,N.N.O=C([O-])C1(C(=O)[O-])CCC1.[Pt+2] [Carboplatin] + CN(C)C/C=C/C(=O)Nc1cc2c(Nc3ccc(F)c(Cl)c3)ncnc2cc1O[C@H]1CCOC1 [Afatinib],68.6
12,CN1CCN(CCCN2c3ccccc3Sc3ccc(C(F)(F)F)cc32)CC1.Cl.Cl [Trifluoperazine 2HCl] + CN(C)C/C=C/C(=O)Nc1cc2c(Nc3ccc(F)c(Cl)c3)ncnc2cc1O[C@H]1CCOC1 [Afatinib],73.1
13,CCCCCCCCOc1ccccc1C(=O)Nc1ccc(C(=O)OCC[N+](C)(CC)CC)cc1.[Br-] [Otilonium Bromide] + CN(C)C/C=C/C(=O)Nc1cc2c(Nc3ccc(F)c(Cl)c3)ncnc2cc1O[C@H]1CCOC1 [Afatinib],78.6
14,COc1cc(C(=O)NS(=O)(=O)c2ccccc2C)ccc1Cc1cn(C)c2ccc(NC(=O)OC3CCCC3)cc12 [Zafirlukast] + CN(C)C/C=C/C(=O)Nc1cc2c(Nc3ccc(F)c(Cl)c3)ncnc2cc1O[C@H]1CCOC1 [Afatinib],71.6
15,Cc1ccc(-n2[nH]c(C)c(NN=C3C=CC=C(c4cccc(C(=O)O)c4)C3=O)c2=O)cc1C [Eltrombopag] + CN(C)C/C=C/C(=O)Nc1cc2c(Nc3ccc(F)c(Cl)c3)ncnc2cc1O[C@H]1CCOC1 [Afatinib],77.1
16,CN(C)c1ccc(C(=C2C=CC(=[N+](C)C)C=C2)c2ccc(N(C)C)cc2)cc1.[Cl-] [Crystal Violet] + CN(C)C/C=C/C(=O)Nc1cc2c(Nc3ccc(F)c(Cl)c3)ncnc2cc1O[C@H]1CCOC1 [Afatinib],41
17,Cc1cc(-n2c(=O)[nH]c(=O)n(C)c2=O)ccc1Oc1ccc(SC(F)(F)F)cc1 [Toltrazuril] + CN(C)C/C=C/C(=O)Nc1cc2c(Nc3ccc(F)c(Cl)c3)ncnc2cc1O[C@H]1CCOC1 [Afatinib],76.1
18,CC(C)CC(NC(=O)C(NC(=O)c1cccc(-c2ccccc2)n1)C(C)O)B(O)O (stereo not given) + CN(C)C/C=C/C(=O)Nc1cc2c(Nc3ccc(F)c(Cl)c3)ncnc2cc1O[C@H]1CCOC1 [Afatinib],18.9
19,O=C(NC1CCN(CCCCC2(C(=O)NCC(F)(F)F)c3ccccc3-c3ccccc32)CC1)c1ccccc1-c1ccc(C(F)(F)F)cc1 [Lomitapide] + CN(C)C/C=C/C(=O)Nc1cc2c(Nc3ccc(F)c(Cl)c3)ncnc2cc1O[C@H]1CCOC1 [Afatinib],43.9
20,CNCCCC12CCC(c3ccccc31)c1ccccc12.Cl [Maprotiline HCl] + CN(C)C/C=C/C(=O)Nc1cc2c(Nc3ccc(F)c(Cl)c3)ncnc2cc1O[C@H]1CCOC1 [Afatinib],61.4

row,SMILES,cell viability of combination
1,CCCCCCCCCCCC1=C(O)C(=O)C=C(O)C1=O [Embelin] + CN(C)C/C=C/C(=O)Nc1cc2c(Nc3ccc(F)c(Cl)c3)ncnc2cc1O[C@H]1CCOC1 [Afatinib],67.8
2,Clc1ccc(COC(Cn2ccnc2)c2ccc(Cl)cc2Cl)c(Cl)c1.O=[N+]([O-])O (stereo not given) [Miconazole Nitrate] + CN(C)C/C=C/C(=O)Nc1cc2c(Nc3ccc(F)c(Cl)c3)ncnc2cc1O[C@H]1CCOC1 [Afatinib],76.3
3,CC(C)(C)NC(=O)C1CC2CCCCC2CN1CC(O)C(Cc1ccccc1)NC(=O)C(CC(N)=O)NC(=O)c1ccc2ccccc2n1.CS(=O)(=O)O (stereo not given) [Saquinavir mesylate] + CN(C)C/C=C/C(=O)Nc1cc2c(Nc3ccc(F)c(Cl)c3)ncnc2cc1O[C@H]1CCOC1 [Afatinib],61.1
4,COc1cc2nccc(Oc3ccc(NC(=O)C4(C(=O)Nc5ccc(F)cc5)CC4)cc3)c2cc1OC.O=C(O)CC(O)C(=O)O [Cabozantinib malate (XL184)] + CN(C)C/C=C/C(=O)Nc1cc2c(Nc3ccc(F)c(Cl)c3)ncnc2cc1O[C@H]1CCOC1 [Afatinib],64.7
5,Cl.Fc1ccc(C2CCNCC2COc2ccc3c(c2)OCO3)cc1 (stereo not given) [Paroxetine HCl] + CN(C)C/C=C/C(=O)Nc1cc2c(Nc3ccc(F)c(Cl)c3)ncnc2cc1O[C@H]1CCOC1 [Afatinib],60.4
6,COc1cccc2c1C(=O)c1c(O)c3c(c(O)c1C2=O)CC(O)(C(=O)CO)CC3OC1CC(N)C(O)C(C)O1.Cl (stereo not given) [Doxorubicin (Adriamycin) HCl] + CN(C)C/C=C/C(=O)Nc1cc2c(Nc3ccc(F)c(Cl)c3)ncnc2cc1O[C@H]1CCOC1 [Afatinib],40.9
7,CC(C)C1=CC(=C2NNC(=O)N2c2ccc3c(ccn3C)c2)C(=O)C=C1O [Ganetespib (STA-9090)] + CN(C)C/C=C/C(=O)Nc1cc2c(Nc3ccc(F)c(Cl)c3)ncnc2cc1O[C@H]1CCOC1 [Afatinib],30.9
8,Clc1ccc(COC(Cn2ccnc2)c2ccc(Cl)cc2Cl)cc1.O=[N+]([O-])O (stereo not given) [Econazole nitrate] + CN(C)C/C=C/C(=O)Nc1cc2c(Nc3ccc(F)c(Cl)c3)ncnc2cc1O[C@H]1CCOC1 [Afatinib],62.2
9,CC(O)C(=O)O.CCOc1ccc2nc3cc(N)ccc3c(N)c2c1.O [Ethacridine lactate monohydrate] + CN(C)C/C=C/C(=O)Nc1cc2c(Nc3ccc(F)c(Cl)c3)ncnc2cc1O[C@H]1CCOC1 [Afatinib],70.5
10,COc1cc(Nc2c(C#N)cnc3cc(OCCCN4CCN(C)CC4)c(OC)cc23)c(Cl)cc1Cl [Bosutinib (SKI-606)] + CN(C)C/C=C/C(=O)Nc1cc2c(Nc3ccc(F)c(Cl)c3)ncnc2cc1O[C@H]1CCOC1 [Afatinib],25.9
11,C[C@H]1O[C@@H](O[C@H]2[C@@H](O)C[C@H](O[C@H]3[C@@H](O)C[C@H](O[C@H]4CC[C@@]5(C)[C@H](CC[C@@H]6[C@@H]5C[C@@H](O)[C@]5(C)[C@@H](C7=CC(=O)OC7)CC[C@]65O)C4)O[C@@H]3C)O[C@@H]2C)C[C@H](O)[C@@H]1O [Digoxin] + CN(C)C/C=C/C(=O)Nc1cc2c(Nc3ccc(F)c(Cl)c3)ncnc2cc1O[C@H]1CCOC1 [Afatinib],19.5
12,Cc1cn(-c2cc(NC(=O)c3ccc(C)c(Nc4nccc(-c5cccnc5)n4)c3)cc(C(F)(F)F)c2)cn1 [Nilotinib(AMN-107)] + CN(C)C/C=C/C(=O)Nc1cc2c(Nc3ccc(F)c(Cl)c3)ncnc2cc1O[C@H]1CCOC1 [Afatinib],56.1
13,CC[C@@H]1/C=C(\C)C[C@H](C)C[C@H](OC)[C@H]2O[C@@](O)(C(=O)C(=O)N3CCCC[C@H]3C(=O)O[C@H](/C(C)=C/[C@@H]3CC[C@H](Cl)[C@H](OC)C3)[C@H](C)[C@@H](O)CC1=O)[C@H](C)C[C@@H]2OC [Pimecrolimus] + CN(C)C/C=C/C(=O)Nc1cc2c(Nc3ccc(F)c(Cl)c3)ncnc2cc1O[C@H]1CCOC1 [Afatinib],70.7
14,CCOC(=O)C1=C(COCCN)NC(C)=C(C(=O)OC)C1c1ccccc1Cl (stereo not given) [Amlodipine] + CN(C)C/C=C/C(=O)Nc1cc2c(Nc3ccc(F)c(Cl)c3)ncnc2cc1O[C@H]1CCOC1 [Afatinib],79.6
15,Cl.OC(CNCC(O)C1CCc2cc(F)ccc2O1)C1CCc2cc(F)ccc2O1 (stereo not given) [Nebivolol] + CN(C)C/C=C/C(=O)Nc1cc2c(Nc3ccc(F)c(Cl)c3)ncnc2cc1O[C@H]1CCOC1 [Afatinib],64.9
16,CCC(NC(=O)C(C)NC)C(=O)N1CC(O)CC1Cc1c(-c2[nH]c3cc(F)ccc3c2CC2CC(O)CN2C(=O)C(CC)NC(=O)C(C)NC)[nH]c2cc(F)ccc12 (stereo not given) + CN(C)C/C=C/C(=O)Nc1cc2c(Nc3ccc(F)c(Cl)c3)ncnc2cc1O[C@H]1CCOC1 [Afatinib],53.5
17,Cc1cccc(CN2CCN(C(c3ccccc3)c3ccc(Cl)cc3)CC2)c1.Cl.Cl (stereo not given) [Meclizine 2HCl] + CN(C)C/C=C/C(=O)Nc1cc2c(Nc3ccc(F)c(Cl)c3)ncnc2cc1O[C@H]1CCOC1 [Afatinib],68.6
18,CN(C)CC=CC(=O)Nc1cc2c(Nc3ccc(F)c(Cl)c3)ncnc2cc1OC1CCOC1.O=C(O)C=CC(=O)O.O=C(O)C=CC(=O)O (stereo not given) [Afatinib dimaleate] + CN(C)C/C=C/C(=O)Nc1cc2c(Nc3ccc(F)c(Cl)c3)ncnc2cc1O[C@H]1CCOC1 [Afatinib],24.5
19,CN1CCN(CCOc2cc(OC3CCOCC3)c3c(Nc4c(Cl)ccc5c4OCO5)ncnc3c2)CC1 [Saracatinib (AZD0530)] + CN(C)C/C=C/C(=O)Nc1cc2c(Nc3ccc(F)c(Cl)c3)ncnc2cc1O[C@H]1CCOC1 [Afatinib],37.9
20,Nc1c(CC(=O)[O-])cccc1C(=O)c1ccccc1.O.[Na+] [Amfenac Sodium Monohydrate] + CN(C)C/C=C/C(=O)Nc1cc2c(Nc3ccc(F)c(Cl)c3)ncnc2cc1O[C@H]1CCOC1 [Afatinib],76.3
